In the supplement of paper PMC11732987, “Enantioselective OTUD7B fragment discovery through chemoproteomics screening and high-throughput optimisation” (Communications Chemistry, 2025):

What was measured:
Experiment in all cases: log2 ratio of Biotin-Ahx-Ub-VS probe labelling (fragment/DMSO); higher = less target engagement (more negative = stronger competition), active = hit call of the paper (q ≤ 0.05, log2 ratio ≤ -1)
Conditions in all cases: compound concentration: 200 uM; treatment time: 3 h
ALG13 = biological target: T1, ALG13 (UniProt Q9NP73)
T1 sequence (whole entry): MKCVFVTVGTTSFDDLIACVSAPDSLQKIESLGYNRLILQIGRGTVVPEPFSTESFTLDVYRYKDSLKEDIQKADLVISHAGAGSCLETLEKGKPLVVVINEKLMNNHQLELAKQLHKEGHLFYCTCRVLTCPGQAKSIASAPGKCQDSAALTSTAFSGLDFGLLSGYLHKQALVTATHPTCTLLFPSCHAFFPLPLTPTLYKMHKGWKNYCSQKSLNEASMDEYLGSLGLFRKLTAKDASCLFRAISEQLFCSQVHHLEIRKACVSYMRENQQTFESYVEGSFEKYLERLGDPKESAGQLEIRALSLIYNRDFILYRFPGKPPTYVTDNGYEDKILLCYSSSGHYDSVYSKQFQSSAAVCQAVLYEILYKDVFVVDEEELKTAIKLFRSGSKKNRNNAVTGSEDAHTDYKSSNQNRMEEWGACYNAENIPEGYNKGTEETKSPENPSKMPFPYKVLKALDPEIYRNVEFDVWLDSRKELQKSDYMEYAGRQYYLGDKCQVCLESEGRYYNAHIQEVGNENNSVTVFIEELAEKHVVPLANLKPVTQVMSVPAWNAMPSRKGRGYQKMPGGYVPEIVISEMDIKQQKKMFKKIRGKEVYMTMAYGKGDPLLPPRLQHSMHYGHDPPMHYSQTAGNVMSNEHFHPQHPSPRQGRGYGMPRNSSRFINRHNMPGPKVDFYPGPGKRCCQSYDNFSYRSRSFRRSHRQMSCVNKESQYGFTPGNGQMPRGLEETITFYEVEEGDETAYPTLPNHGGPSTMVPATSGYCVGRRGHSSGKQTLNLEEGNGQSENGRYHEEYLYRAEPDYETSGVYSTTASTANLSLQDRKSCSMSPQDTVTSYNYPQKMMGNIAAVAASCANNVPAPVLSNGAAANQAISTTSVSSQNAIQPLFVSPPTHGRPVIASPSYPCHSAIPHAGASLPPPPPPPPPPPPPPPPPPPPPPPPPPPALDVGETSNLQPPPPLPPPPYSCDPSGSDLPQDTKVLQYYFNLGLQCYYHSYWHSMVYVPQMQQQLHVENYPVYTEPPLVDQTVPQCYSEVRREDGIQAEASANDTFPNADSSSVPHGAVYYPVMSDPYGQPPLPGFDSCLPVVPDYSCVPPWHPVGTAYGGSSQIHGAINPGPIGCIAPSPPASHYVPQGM
In short: (§1)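 HEK293T lysate (495 µg per sample, in Tris/CHAPS/IGEPAL buffer with protease inhibitors) was exposed in triplicate for 3 h to fragment at 200 µM or to vehicle, then to Biotin-Ahx-Ub-VS at 0.5 µM final for 1 h. Labelled DUBs were enriched on NeutrAvidin, digested with LysC and trypsin, and analysed by diaPASEF LC-MS/MS. Spectronaut label-free quantities were normalised to the global median, and values are average log2 ratios of fragment over vehicle from an unpaired t-test. Only proteins with ≥2 unique peptides were used.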

ATXN3 = ATXN3 (UniProt P54252)
ATXN3, sequence (P54252 whole entry): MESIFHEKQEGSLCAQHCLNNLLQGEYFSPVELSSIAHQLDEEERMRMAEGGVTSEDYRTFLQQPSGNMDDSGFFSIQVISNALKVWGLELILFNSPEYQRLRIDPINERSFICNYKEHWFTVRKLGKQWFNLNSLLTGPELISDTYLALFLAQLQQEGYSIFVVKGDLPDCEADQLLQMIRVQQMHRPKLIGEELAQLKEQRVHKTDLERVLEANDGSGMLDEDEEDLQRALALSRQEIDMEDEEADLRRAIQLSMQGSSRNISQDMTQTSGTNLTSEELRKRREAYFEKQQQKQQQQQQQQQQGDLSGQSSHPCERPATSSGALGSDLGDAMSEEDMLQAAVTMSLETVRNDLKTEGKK
In short: as §1

BAP1 = biological target: T2, BAP1 (UniProt Q92560)
T2 sequence (whole entry): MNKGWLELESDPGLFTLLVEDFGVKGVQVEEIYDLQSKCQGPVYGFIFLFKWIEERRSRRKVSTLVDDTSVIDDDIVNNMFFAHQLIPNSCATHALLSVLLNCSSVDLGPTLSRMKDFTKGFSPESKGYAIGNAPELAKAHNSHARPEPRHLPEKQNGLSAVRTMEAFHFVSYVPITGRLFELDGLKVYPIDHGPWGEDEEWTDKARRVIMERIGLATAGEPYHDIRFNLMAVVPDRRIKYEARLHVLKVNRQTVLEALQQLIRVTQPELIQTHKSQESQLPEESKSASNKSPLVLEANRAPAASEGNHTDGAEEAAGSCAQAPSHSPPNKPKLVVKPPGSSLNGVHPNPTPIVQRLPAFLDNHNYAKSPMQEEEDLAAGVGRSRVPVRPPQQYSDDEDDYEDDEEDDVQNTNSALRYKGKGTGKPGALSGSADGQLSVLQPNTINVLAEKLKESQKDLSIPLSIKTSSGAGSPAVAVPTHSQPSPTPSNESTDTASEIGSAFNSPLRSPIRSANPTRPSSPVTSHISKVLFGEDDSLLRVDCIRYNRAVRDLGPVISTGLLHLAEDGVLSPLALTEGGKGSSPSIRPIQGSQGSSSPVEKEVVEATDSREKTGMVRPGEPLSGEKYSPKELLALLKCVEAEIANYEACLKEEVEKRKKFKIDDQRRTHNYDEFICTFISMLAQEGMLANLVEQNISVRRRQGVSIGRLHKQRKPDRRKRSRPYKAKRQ
In short: as §1

EIF3F = EIF3F (UniProt O00303)
EIF3F, sequence (O00303 whole entry): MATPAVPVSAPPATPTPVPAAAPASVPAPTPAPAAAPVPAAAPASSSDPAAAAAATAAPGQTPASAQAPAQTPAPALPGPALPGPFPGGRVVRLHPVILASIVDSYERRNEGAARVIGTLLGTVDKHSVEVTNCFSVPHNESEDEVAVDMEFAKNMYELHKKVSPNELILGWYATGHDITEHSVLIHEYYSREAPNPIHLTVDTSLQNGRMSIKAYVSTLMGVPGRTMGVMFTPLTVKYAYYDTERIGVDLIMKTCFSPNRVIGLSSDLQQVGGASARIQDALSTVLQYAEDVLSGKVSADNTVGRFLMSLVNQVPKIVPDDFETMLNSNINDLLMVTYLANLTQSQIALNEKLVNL
In short: as §1

EIF3H = EIF3H (UniProt O15372)
EIF3H, sequence (O15372 whole entry): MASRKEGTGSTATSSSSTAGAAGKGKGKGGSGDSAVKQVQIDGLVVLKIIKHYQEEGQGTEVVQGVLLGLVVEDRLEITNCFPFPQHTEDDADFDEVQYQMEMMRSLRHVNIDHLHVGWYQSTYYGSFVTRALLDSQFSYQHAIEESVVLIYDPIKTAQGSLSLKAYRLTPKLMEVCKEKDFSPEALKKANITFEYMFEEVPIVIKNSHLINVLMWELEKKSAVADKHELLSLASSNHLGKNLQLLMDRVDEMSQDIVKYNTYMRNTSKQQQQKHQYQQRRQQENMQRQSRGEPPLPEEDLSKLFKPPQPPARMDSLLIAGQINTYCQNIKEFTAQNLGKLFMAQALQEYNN
In short: as §1

FAM105A = biological target: T3, FAM105A (UniProt Q9NUU6)
T3 sequence (whole entry): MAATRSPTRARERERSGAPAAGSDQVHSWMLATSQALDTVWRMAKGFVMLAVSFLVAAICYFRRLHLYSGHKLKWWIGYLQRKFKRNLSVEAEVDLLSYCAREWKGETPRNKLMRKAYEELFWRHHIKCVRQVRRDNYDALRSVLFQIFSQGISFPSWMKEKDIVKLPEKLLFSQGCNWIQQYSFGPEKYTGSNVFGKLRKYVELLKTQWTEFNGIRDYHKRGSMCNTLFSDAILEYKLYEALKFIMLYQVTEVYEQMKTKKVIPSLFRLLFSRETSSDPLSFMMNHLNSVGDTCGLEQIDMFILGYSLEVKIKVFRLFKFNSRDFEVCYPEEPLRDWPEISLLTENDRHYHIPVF
In short: as §1

OTUB1 = OTUB1 (UniProt Q96FW1)
OTUB1, sequence (Q96FW1 whole entry): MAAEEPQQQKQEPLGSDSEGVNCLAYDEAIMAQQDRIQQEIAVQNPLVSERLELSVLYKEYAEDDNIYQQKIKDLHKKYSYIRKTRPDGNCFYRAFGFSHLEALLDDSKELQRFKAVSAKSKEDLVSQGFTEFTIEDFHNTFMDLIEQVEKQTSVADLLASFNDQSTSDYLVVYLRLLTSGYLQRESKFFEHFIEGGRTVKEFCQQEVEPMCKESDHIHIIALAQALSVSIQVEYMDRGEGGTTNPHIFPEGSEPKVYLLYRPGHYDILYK
In short: as §1

OTUD4 = biological target: T4, OTUD4 (UniProt Q01804)
T4 sequence (whole entry): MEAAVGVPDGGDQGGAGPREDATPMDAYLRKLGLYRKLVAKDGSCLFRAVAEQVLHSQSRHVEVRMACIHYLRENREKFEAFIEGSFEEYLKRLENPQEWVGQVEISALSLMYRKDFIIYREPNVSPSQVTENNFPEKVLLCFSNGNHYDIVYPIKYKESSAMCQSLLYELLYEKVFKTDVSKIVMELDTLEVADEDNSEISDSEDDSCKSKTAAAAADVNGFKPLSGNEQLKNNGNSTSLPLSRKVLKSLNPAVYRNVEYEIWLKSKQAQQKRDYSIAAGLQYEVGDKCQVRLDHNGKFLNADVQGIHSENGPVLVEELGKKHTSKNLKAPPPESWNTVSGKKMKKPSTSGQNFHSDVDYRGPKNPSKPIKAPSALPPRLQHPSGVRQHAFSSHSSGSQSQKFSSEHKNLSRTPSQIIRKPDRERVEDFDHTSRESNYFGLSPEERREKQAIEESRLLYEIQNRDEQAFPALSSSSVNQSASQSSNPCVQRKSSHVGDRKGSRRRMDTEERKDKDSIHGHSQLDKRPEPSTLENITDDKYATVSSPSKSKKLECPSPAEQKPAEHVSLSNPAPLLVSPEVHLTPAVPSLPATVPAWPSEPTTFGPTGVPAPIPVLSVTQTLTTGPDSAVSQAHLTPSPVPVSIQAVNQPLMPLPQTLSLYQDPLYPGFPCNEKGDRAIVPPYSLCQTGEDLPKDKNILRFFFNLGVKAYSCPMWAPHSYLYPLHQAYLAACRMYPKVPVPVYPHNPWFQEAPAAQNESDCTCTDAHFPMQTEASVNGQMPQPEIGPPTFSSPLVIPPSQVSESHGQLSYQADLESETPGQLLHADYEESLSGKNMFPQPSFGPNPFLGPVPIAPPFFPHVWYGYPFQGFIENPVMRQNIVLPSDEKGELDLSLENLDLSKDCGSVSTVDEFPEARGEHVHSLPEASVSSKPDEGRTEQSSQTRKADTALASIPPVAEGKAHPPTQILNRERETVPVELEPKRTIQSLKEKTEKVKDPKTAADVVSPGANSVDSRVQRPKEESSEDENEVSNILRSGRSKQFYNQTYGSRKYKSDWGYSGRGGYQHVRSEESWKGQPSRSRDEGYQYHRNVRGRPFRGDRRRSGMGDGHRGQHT
In short: as §1

OTUD5 = biological target: T5, OTUD5 (UniProt Q96G74)
T5 sequence (whole entry): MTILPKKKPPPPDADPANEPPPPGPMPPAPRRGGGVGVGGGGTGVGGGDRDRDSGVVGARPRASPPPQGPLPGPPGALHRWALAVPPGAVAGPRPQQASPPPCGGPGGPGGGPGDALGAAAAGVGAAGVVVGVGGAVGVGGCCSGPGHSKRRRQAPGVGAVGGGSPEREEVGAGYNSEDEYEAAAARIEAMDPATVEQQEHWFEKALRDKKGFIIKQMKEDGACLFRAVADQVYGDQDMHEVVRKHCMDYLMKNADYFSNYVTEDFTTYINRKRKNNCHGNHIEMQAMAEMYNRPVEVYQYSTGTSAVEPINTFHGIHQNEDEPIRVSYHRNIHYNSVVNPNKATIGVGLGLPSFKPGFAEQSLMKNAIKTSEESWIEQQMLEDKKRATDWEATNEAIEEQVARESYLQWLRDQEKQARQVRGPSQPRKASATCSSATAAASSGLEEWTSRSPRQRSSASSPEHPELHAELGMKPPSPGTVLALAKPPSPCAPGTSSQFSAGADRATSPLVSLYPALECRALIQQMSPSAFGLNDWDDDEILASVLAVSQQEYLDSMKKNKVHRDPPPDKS
In short: as §1

Measured: log2 ratio of Biotin-Ahx-Ub-VS probe labelling

O=C(CCl)N(Cc1ccsc1)C1CC1
inactive: ALG13 0.115 | ATXN3 -0.173 | BAP1 -0.841 | EIF3F -0.0964 | EIF3H 0.0796 | FAM105A -0.378 | OTUB1 -0.191 | OTUD4 -0.285 | OTUD5 -0.657
